Compound activity deposited in PubChem BioAssay by National Center for Advancing Translational Sciences (NCATS).
A selection: hits, their analogues and other compounds. The true share with any hit is near 2.8%.
IP6K1 inh: inhibitors of human IP6K1; Q92551; IP6K1 kinase, ADP-Glo luminescence, 2 h; stronger effect = lower value; activity change, % (series mostly up to about 58 µM); hit rate 0.81% among 140,000; in the data active = activity change below about -25%
Target sequence (Q92551 whole entry, looked up): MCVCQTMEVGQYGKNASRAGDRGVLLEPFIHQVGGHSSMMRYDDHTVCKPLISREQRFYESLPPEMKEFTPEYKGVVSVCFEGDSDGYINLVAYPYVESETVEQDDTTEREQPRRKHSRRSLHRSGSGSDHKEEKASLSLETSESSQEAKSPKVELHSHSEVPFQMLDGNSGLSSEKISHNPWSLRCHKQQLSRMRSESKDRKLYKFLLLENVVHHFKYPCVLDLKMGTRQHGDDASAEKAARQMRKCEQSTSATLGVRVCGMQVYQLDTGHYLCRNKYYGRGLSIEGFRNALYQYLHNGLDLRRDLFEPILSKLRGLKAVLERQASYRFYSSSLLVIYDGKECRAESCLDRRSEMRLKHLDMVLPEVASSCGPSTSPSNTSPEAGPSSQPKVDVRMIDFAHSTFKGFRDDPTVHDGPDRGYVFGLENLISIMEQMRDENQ
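ADP-Glo luminescence measures ADP made by human IP6K1 during a 2 h RT reaction with ATP/IP6 (mix at 1.3 mM/130 uM); top library doses 57.5 and 19.1 uM final.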
KDM5B inhibitor: inhibitors of human KDM5B histone demethylase. KDM5B demethylase, FDH-coupled NADH fluorescence (FDH is formaldehyde dehydrogenase). Potency, µM (series often up to 57.7 µM), hits mostly inhibitors. hit rate 2.6% among 220,000. AID 1347165; active = well fitted inhibition curve with a large enough effect; inconclusive = small, poorly fitted or top-dose-only effect; inactive = no such curve, though single readings can be large or run the other way; note: nearly all actives have a fitted effect of over 70% in size
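Compound dilutions met 200 nM (final) KDM5BΔAP for 10 min at room temperature before substrate addition. The substrate mix held 12.5 µM H3K4me3 with cofactors 25 µM α-ketoglutarate and 50 µM Fe²⁺. NADH signal gain over 30 min defined activity.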
Each line names hits and unclear results; the compound was inactive in the other large screens; ! = repeats disagree.

O=C(NCCCn1ccnc1)c1ccc(Cl)cc1	none (no result: IP6K1 inh)
Clc1ccccc1-c1nnnn1-c1ccccc1Cl	none (no result: IP6K1 inh)
Cc1ncccc1C(=O)N1CC[C@@H]2COCCN(Cc3ccncc3)[C@@H]2C1	KDM5B inhibitor inconclusive
Cc1noc(-c2cccc(OC3CN(C(=O)c4cccc5[nH]ccc45)C3)c2)n1	KDM5B inhibitor 28µM
CCN(CC)c1cc(CCC(=O)NCc2ccccc2C)ccn1	KDM5B inhibitor inconclusive
Cc1cc(-c2ccc(C)c(S(=O)(=O)NC3CCCCC3)c2)on1	none
Cc1nc2cc(F)ccc2cc1C(=O)NC1CCC(C)CC1 (stereo unspecified)	none (no result: IP6K1 inh)
O=C(C1CC(=O)N(C2CCCC2)C1)N1CCN(c2ccc(Cl)cn2)CC1 (stereo unspecified)	KDM5B inhibitor 32µM
COCCNc1nc2c(S(=O)(=O)c3ccccc3)nnn2c2ccccc12	none
CC(=O)N1CCC(N2CC[C@@H](CO)N(C)c3nc(C)ccc3C2)CC1	KDM5B inhibitor 31.6µM
O=C(c1ccc2oc(-c3ccc(C(F)(F)F)cc3)nc2c1)N1CCOCC1	none
Cc1ccc2c(C(=O)N3CCN(c4ccc(F)cc4)CC3)cc(NC(=O)C(C)C)cc2n1	KDM5B inhibitor inconclusive
Cc1ccc(-c2nc(-c3cccs3)c(-c3cccs3)[nH]2)cc1	KDM5B inhibitor inconclusive
C=CCNC(=O)N[C@H]1CO[C@H]2[C@@H]1OC[C@@H]2Nc1nccc(-c2cccc(F)c2)n1	KDM5B inhibitor 40µM
c1ccc(-c2noc(CNC3CCCCC3)n2)cc1	none (no result: IP6K1 inh)
CSc1nc(C)cc(Nc2cccc(C(=O)O)c2)n1	KDM5B inhibitor inconclusive
CCNC(=O)c1cc(NC(=O)CC)cc2nc(C)ccc12	KDM5B inhibitor 20µM
c1ccc(-c2noc(-c3ccn4c(CN5CCCCCC5)nnc4c3)n2)cc1	KDM5B inhibitor inconclusive
Cn1ccnc1-c1ccc(N2CCC(C(O)Cc3ccccc3)CC2)nn1 (stereo unspecified)	KDM5B inhibitor 28µM
O=C(NCc1ccco1)[C@@H]1Cc2nc[nH]c2CN1Cc1cccnc1	KDM5B inhibitor inconclusive
Cc1ccc(C(=O)NC2CCCN(c3nc4ncccc4o3)C2)cc1 (stereo unspecified)	KDM5B inhibitor inconclusive
Cc1cccc(NC(=O)CSCc2cc(=O)n3oc(C)cc3n2)c1	none (no result: IP6K1 inh)
COc1ccc(C(=O)N[C@H]2CO[C@H]3[C@@H]2OC[C@@H]3Nc2nccc(-c3cccs3)n2)cc1	KDM5B inhibitor inconclusive
Cc1ccc(F)cc1-n1nc(-c2c(C)nc3scc(CC(=O)NCC(C)C)n3c2=O)cc1C	KDM5B inhibitor 28µM
O=C(c1ccc(-c2ccc(N3CCSCC3)nc2)cc1)N1CCOCC1	KDM5B inhibitor 22.4µM
COc1ccc(C(=O)Oc2ccc(C(=O)c3ccc(OC)cc3)cc2)cc1	none (no result: IP6K1 inh)
CN1CCC(Cn2ccc3c(N4CCOCC4)nc(-c4cccc(N5CCOCC5)c4)cc32)CC1	none
Cc1nc2scc(CC(=O)NC3CCCCC3)n2c(=O)c1-c1cc(C)n(-c2ccccc2F)n1	KDM5B inhibitor inconclusive
Cc1noc(-c2cccc(OC3CN(C(=O)c4cnn(C)c4)C3)c2)n1	none
O=C(CCc1nc2ccccc2[nH]c1=O)N1CCN(CCn2cncn2)CC1	KDM5B inhibitor 18µM
COCc1nc2nc(-c3ccccc3)c(Nc3ccc(F)cc3)cc2n1C	KDM5B inhibitor 32µM
O=C(COc1ncnc2ccc(Br)cc12)NC(c1ccccc1)c1ccccc1	none (no result: IP6K1 inh)
OCC1CN(c2ncccn2)CC12CCN(C1CCSCC1)CC2 (stereo unspecified)	KDM5B inhibitor 32µM
COc1ccc(NC(=O)c2cc(NC(=O)C3CCC3)cc3nc(C)ccc23)cc1	KDM5B inhibitor 25.1µM
Cc1ccc2c(n1)N(C)[C@H](CO)CCN(Cc1ccc(F)cc1)C2	KDM5B inhibitor 35.5µM
Oc1cc(-c2nc3ccccc3s2)cc2c1OCCN(Cc1ncccn1)C2	KDM5B inhibitor inconclusive
CC(Oc1ccc2[nH]nc(/C=C/c3cnn(CCO)c3)c2c1)c1c(Cl)cncc1Cl (stereo unspecified)	none (no result: KDM5B inhibitor)
CCC(CO)NC(=O)c1nc(-c2cccc3[nH]ccc23)no1 (stereo unspecified)	none (no result: IP6K1 inh)
CCCc1noc(-c2ccn3c(CNC(=O)c4ccccc4OCC)nnc3c2)n1	KDM5B inhibitor 10µM
CCOCC(=O)Nc1nn(-c2ccc(F)cc2)c2cccc(N3CCOC3=O)c12	KDM5B inhibitor 25.1µM
O=C(N1CCCC1)N1C2CCC1CN(c1ccc(C(F)(F)F)cc1)C2	none
Cc1[nH]c2ccccc2c1C(=O)N1CCN(S(=O)(=O)c2ccccc2F)CC1	none (no result: IP6K1 inh)
Cc1ccc(C#N)c(NCc2cccnc2N2CCN(c3ccccn3)CC2)n1	KDM5B inhibitor 28.2µM
O=C(NCCc1ccccc1)c1cc2ccccc2[nH]1	none (no result: IP6K1 inh)
CCOc1ccccc1CN1CCN(C(=O)c2ccccn2)CC1CCO (stereo unspecified)	KDM5B inhibitor 20µM
CN1CCN(C(=O)c2ccc(N3CC4CC(C3)[C@H]3CCCC(=O)N3C4)nc2)CC1 (stereo partly specified)	none
O=C(Nc1ccccc1)Nc1cccc(C(=O)NCC2CCCO2)c1 (stereo unspecified)	none (no result: IP6K1 inh)
Fc1ccc(-c2[nH]ncc2CNCc2cccc(Cn3cccn3)c2)cc1	none (no result: IP6K1 inh)
C#CCNC(=O)C[C@@H]1c2nc(NC(=O)C(C)(C)C)sc2C[C@@H]2[C@](C)(CO)[C@H](O)CC[C@]21C	none
CCCCN=C1NN=C(c2c[nH]c3ccccc23)C(C)S1 (stereo unspecified)	none (no result: IP6K1 inh)
CC(NC(=O)COc1ccccc1)C(=O)N1CCN(c2ccc(F)cc2)CC1 (stereo unspecified)	none (no result: IP6K1 inh)
C[S+](=O)([O-])Nc1cccc(-c2cc(-c3cccnc3)c3cncn3c2)c1	KDM5B inhibitor 35.5µM
CCN(CC)S(=O)(=O)c1ccc(NC(=O)COc2ccc3c(C)c(C)c(=O)oc3c2)cc1	none (no result: IP6K1 inh)
Cc1nccc(CNc2ncc(C(N)=O)cc2Cl)n1	none (no result: IP6K1 inh)
O=C(CCc1ccnc(N2CCCC2)c1)N1CCN(c2cccc(Cl)c2)CC1	KDM5B inhibitor 22.4µM
CCn1cc(-c2ccc(F)cc2)cc1C(=O)N1CCCCCC1	none
COc1ccc(CCNC(=O)c2cc3c(-c4ccccc4F)nn(C)c3s2)c(OC)c1	KDM5B inhibitor inconclusive
Cc1cccc(NC(=S)NCC2(C)CCCC3(C)c4ccc(C(C)C)cc4CCC23)c1 (stereo unspecified)	none (no result: IP6K1 inh)
COCCn1cnc2ccc(-c3cccc(C)c3)nc2c1=O	KDM5B inhibitor 40µM
CC(C)c1noc(-c2cn(C3CCN(C(=O)c4cccc5[nH]ccc45)C3)nn2)n1 (stereo unspecified)	KDM5B inhibitor 22µM
COc1cc(F)ccc1-c1nc(-c2c(C)noc2C)cc2cc(C)oc12	KDM5B inhibitor inconclusive
O=c1n(-c2cccc(Cl)c2)nc2n1CCN(Cc1ccccc1)C2	KDM5B inhibitor 89.1µM
Cc1ccc2oc(C(=O)Nc3cccc(C(=O)NC4CC4)c3)cc(=O)c2c1	none (no result: IP6K1 inh)
Cn1ncc2c(C(=O)NCCc3ccc(F)cc3)cc(-c3ccc([S+](C)(=O)[O-])cc3)nc21	none (no result: KDM5B inhibitor)
COc1cccc(CN2C(=O)CCCCC2C(=O)N2CCN(c3ccccn3)CC2)c1 (stereo unspecified)	none (no result: KDM5B inhibitor)
O=C(Nc1ccc(Cl)cc1)c1cc(S(=O)(=O)N2CCCc3ccccc32)ccc1F	KDM5B inhibitor inconclusive
COc1ccc(/C=C/c2nn3c(-c4ccc(Cl)cc4)nnc3s2)cc1	none (no result: IP6K1 inh)
Cc1cccc(N2CCN(C(=O)CCc3ccnc(N4CCCC4)c3)CC2)c1	none
COCCN(Cc1ccccn1)Cc1cc(=O)c2cc(C)cc(C)c2[nH]1	KDM5B inhibitor 28.2µM
COc1cccc(CC2(CO)CCCN(c3nnnn3-c3ccccc3)C2)c1 (stereo unspecified)	none
C[C@]1(CO)[C@H]2Cc3sc(NC(=O)c4ccc(F)cc4)nc3[C@@H](CC(=O)Nc3ccccc3)[C@]2(C)CC[C@H]1O	KDM5B inhibitor 32µM
COc1ccccc1-c1nc2nccc(-c3ccsc3)n2n1	KDM5B inhibitor inconclusive
C[S+](=O)([O-])NCCn1ccc2cc(OC3CCN(c4ncc(F)cn4)CC3)cnc21	KDM5B inhibitor inconclusive
O=C(CSc1ccc(Cl)cc1)NCCSc1nc2ccccc2s1	none (no result: IP6K1 inh)
O=c1c2nc(Nc3ccccc3)ccc2ncn1-c1cccnc1	none (no result: KDM5B inhibitor)
Cn1cc(CN(C(=O)c2ccc3nc(-c4ccccc4)cn3c2)C2CC2)cn1	KDM5B inhibitor inconclusive
